Test results published in PubChem BioAssay AID485346 (Sanford-Burnham Center for Chemical Genomics, 2010).
Screen size: about 330,000 compounds; about 10,000 (3%) were called active. What follows is part of a selection rich in actives, with near analogues and random picks from the rest. A number with no mark means an inactive call.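 Rule for the calls: active = inhibition of at least 50% at 8 µM in the primary screen; inactive = the rest.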

Molecular target: Protein Mdm4 (Homo sapiens) + E3 ubiquitin-protein ligase Mdm2 (Homo sapiens) (UniProt O15151+Q00987)
Assay: disruptors of Mdm2/MdmX RING complex – cell-based, luminescence, split luciferase, SaOS-2, uHTS, primary screen (AID 485346)
Details: SaOS-2 split-luciferase Mdm2/MdmX complementation, at 8 µM, stronger effect = higher value

Protein Mdm4 (Homo sapiens) + E3 ubiquitin-protein ligase Mdm2 (Homo sapiens), sequence (O15151 whole entry, looked up): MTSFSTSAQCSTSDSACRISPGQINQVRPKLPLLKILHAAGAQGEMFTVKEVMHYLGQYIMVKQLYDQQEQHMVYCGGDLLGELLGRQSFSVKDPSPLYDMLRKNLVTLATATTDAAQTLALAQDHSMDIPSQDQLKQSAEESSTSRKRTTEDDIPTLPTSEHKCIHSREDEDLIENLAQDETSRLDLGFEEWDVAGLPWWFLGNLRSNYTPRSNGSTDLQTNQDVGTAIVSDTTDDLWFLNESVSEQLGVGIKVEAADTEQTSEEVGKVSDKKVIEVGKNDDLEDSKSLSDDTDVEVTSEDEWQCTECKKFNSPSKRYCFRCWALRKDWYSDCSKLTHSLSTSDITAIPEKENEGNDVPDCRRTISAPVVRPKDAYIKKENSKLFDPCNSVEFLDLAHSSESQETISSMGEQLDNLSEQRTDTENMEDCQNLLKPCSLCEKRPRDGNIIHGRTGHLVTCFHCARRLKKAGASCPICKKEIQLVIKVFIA
Protein Mdm4 (Homo sapiens) + E3 ubiquitin-protein ligase Mdm2 (Homo sapiens), sequence (Q00987 whole entry, looked up): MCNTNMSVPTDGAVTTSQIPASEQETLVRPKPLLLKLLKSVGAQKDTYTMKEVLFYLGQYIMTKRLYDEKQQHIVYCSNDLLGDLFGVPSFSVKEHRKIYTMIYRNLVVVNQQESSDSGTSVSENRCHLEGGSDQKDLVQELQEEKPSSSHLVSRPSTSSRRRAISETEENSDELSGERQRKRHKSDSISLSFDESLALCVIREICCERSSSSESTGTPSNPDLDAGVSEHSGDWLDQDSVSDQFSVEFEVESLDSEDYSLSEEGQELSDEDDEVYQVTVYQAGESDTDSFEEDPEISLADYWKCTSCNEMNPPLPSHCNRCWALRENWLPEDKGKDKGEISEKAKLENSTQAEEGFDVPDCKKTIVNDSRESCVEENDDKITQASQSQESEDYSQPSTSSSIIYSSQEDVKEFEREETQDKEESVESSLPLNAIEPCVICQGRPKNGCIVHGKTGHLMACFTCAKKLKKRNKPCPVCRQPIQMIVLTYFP

Row | Structure (SMILES) | inhibition
1 | COc1ccc(-c2cc(=O)oc3cc(OC(C)C(=O)NCC4CCC(C(=O)O)CC4)ccc23)cc1 (stereo unspecified) | -48.8%
2 | C=CCN1CC(C)/C(=N\O)CC1C (stereo unspecified) | 24.4%
3 | CC1CN(C(=O)CCC(=O)NCc2cccnc2)c2ccccc2O1 (stereo unspecified) | -8.45%
4 | CCC(c1nnnn1C1CCCC1)N(Cc1cccs1)Cc1cc2cccc(C)c2[nH]c1=O (stereo unspecified) | 56.1% (active)
5 | Clc1ccc2c(c1)C1=C(C(c3ccncc3)O2)C(c2ccc(Br)cc2)n2ncnc2N1 (stereo unspecified) | 70.4% (active)
6 | O=C(Cc1ccc(S(=O)(=O)N2CCOCC2)s1)NCCOc1ccccc1F | 11.2%
7 | COc1ccc(C(=O)ON=C2c3ccccc3-c3ccccc32)cc1OC | 7.13%
8 | COc1ccc2c(c1)CCNC2Cc1ccc(OC)c(O)c1 (stereo unspecified) | -20.9%
9 | O=C(Nc1cc(Cl)cc(Cl)c1)C(NCCCO)c1ccccc1 (stereo unspecified) | 14.1%
10 | Cc1nnc(Nc2ccccc2F)s1 | 1.11%
11 | Cc1ccc(NC(=S)NC(NC(=O)Cc2cccc3ccccc23)C(Cl)(Cl)Cl)cc1 (stereo unspecified) | 79.8% (active)
12 | CCC(=O)NCc1cc(-c2nn(C)c(=O)c3ccccc23)ccc1OC | 20.9%
13 | CCn1nccc1C(=O)Nc1ccc(Cl)c(Cl)c1 | 28.3%
14 | CC(NC(=O)COC(=O)c1ccc2ccccc2n1)c1ccccc1 (stereo unspecified) | -14.1%
15 | O=c1c2ccccc2nc2n1C(CSCc1cccc(C(F)(F)F)c1)CS2 (stereo unspecified) | 0.237%
16 | COc1cc(N=Cc2c(O)[nH]c3ccccc23)cc(OC)c1OC | 80.2% (active)
17 | CC(=O)N1CCc2c(sc(NC(=O)CCS(=O)(=O)c3ccccc3)c2C#N)C1 | 86.2% (active)
18 | O=C(Nc1ccc2c(c1)OCCO2)c1cnccn1 | -7.26%
19 | Cc1cccc(C(=O)Nc2ccc(CC(=O)O)cc2)c1 | -7.55%
20 | O=C(c1nnc(-c2ccc(Cl)cc2)o1)C1CCCC1 | -34.3%
21 | C=CCO/N=C(\C)c1c(O)c(C)c(-c2ccccc2)n(-c2ccccc2)c1=O | 9.07%
22 | COc1ccc(CCN2CC(C(=O)NCCN3CCNC3=O)CCC2=O)cc1 (stereo unspecified) | 7.59%
23 | O=C(NNC(=O)C(O)c1ccccc1)NC1CCCCC1 (stereo unspecified) | 16.7%

Row | Structure (SMILES) | inhibition
24 | CCN(CC)CCCNC(=O)c1cc2c(=O)[nH]c3ccc(C)cc3c2s1 | 26.3%
25 | CCOc1cc(/C=N/Nc2cc(C)nc3ccc(C)cc23)ccc1O | 3.4%
26 | COC(=O)[C@@H]1C[C@@]2(O)[C@@H](O)[C@@H](O)[C@@H](O)C[C@H]2N1Cc1ccc(C)s1 | 10.5%
27 | COc1ccc(N(C(=O)c2snc(C(N)=O)c2N)C(C(=O)NC2CCCC2)c2ccco2)cc1OC (stereo unspecified) | 22.9%
28 | CCc1cc2cc(OC)ccc2nc1SCC(=O)Nc1cc(OC)c(OC)cc1C(=O)O | 17%
29 | Cc1ccc2nc(-c3ccncc3)cc(C(=O)Nc3ccc4c(c3)OCCO4)c2c1 | 60.7% (active)
30 | Cc1nc(/N=C(\N)NC(=O)NC2CCCCC2)nc2ccccc12 | 53% (active)
31 | Cc1nnc(SC(C(=O)Nc2cc(Cl)cc(Cl)c2)c2ccccc2)[nH]c1=O (stereo unspecified) | -11%
32 | CN(CCOc1ccccc1)C(=O)c1cc(-c2ccco2)nc2ccccc12 | 18.2%
33 | O=[N+]([O-])c1ccccc1/C=C/CN1CCC(O)CC1 | -3.09%
34 | Cc1ccc2c(c1)C1C[N+](C)(CC(=O)c3ccccc3)CCC1N2C(=O)c1ccccc1Cl (stereo unspecified) | -17.1%
35 | CN(C(=O)c1c(Cl)cnn1C)C12CC3CC(CC(C3)C1)C2 | 4.45%
36 | Cc1ccc(CN2CC(C(=O)N3CCN(S(=O)(=O)c4ccccc4)CC3)CC2=O)cc1 (stereo unspecified) | -7.06%
37 | CC(C)N1CCc2c(sc(NC(=O)Cc3ccccc3)c2C#N)C1 | -40.8%
38 | COc1ccc(COC(=O)NC(C(=O)O)c2ccccc2)cc1 (stereo unspecified) | 7.43%
39 | Cc1cccc(C(=O)Nc2ccc(Oc3cnccn3)cc2)c1 | -15.7%
40 | O=C(Nc1ccccn1)C1CCN(S(=O)(=O)c2ccccc2)CC1 | -12.4%
41 | O=C(CCn1c(=S)[nH]c2cc3c(cc2c1=O)OCO3)NCc1ccc(Cl)cc1 | 56.3% (active)
42 | Cc1cccc(C)c1NC(=O)CCS(=O)(=O)c1cccc2nsnc12 | -1.39%
43 | Cc1ccc(OCCNC(=O)CN2C(=O)NC3(CCCC3)C2=O)cc1 | 15.5%
44 | CCCN(CCC)c1c([N+](=O)[O-])c(=O)oc2ccccc12 | -1.56%
45 | Cc1[nH]n(C(N)=S)c(=O)c1N=Nc1ccc(Cl)cc1Cl | -31.8%
46 | OCCNc1nc(Nc2ccc(Cl)c(Cl)c2)nc2ccccc12 | 80.6% (active)
